Screening data (PubChem BioAssay)
FBA Mtb inh – inhibits M. tuberculosis FBA enzyme; inhibition, % at 1 µM; P9WQA3; 360,000 compounds, 2.3% hits; purified M. tuberculosis FBA, fluorescence read-out;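 also: 0% = vehicle and 100% = reference inhibitor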
Target sequence (P9WQA3 whole entry, looked up): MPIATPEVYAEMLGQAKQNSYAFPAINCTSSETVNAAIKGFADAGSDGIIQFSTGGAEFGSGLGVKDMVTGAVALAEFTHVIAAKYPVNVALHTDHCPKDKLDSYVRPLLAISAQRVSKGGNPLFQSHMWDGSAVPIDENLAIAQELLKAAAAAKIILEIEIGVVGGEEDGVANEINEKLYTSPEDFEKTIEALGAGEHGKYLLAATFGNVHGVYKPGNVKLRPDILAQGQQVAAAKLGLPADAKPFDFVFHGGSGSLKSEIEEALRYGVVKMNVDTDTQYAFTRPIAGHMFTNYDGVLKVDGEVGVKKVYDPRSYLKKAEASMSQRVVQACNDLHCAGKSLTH
BH1578 lux ind – induces V. cholerae light production without autoinducers | V. cholerae BH1578 lux reporter, luminescence, 6 h | activation, % at 18.7 µM | 350,000 compounds, 0.16% hits | AID 588436; in the data active = activation mostly above about 9.7%, no sharp cut-off
PrPC TRFRET – cell surface PrPC inhibition, primary TR-FRET screen | inhibition, % at 13.8 µM | TR-FRET read-out | 370,000 compounds, 0.43% hits; in the data active = inhibition above about 24%; also: 0% = median of the test wells and 100% = reference compound wells
GDH-TPI counter-1 – GDH-TPI coupled enzyme inhibition counter-screen; GDH-TPI coupled enzyme counterscreen, NADH absorbance; 360,000 compounds, 1.2% hits; inhibition, % at 4.8 µM; AID 588335; in the data active = inhibition above about 30%;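 also: 0% = DMSO wells and 100% = wells lacking the enzyme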
SARS 3CLpro inh – SARS-CoV 3CLpro protease inhibition. recombinant SARS-CoV 3CLpro, quenched FRET peptide cleavage. inhibition, % at 6 µM. 290,000 compounds, 0.14% hits. AID 1706; in the data active = inhibition above about 12%
Mtb FBA inh conf – confirmation of M. tuberculosis fructose-bisphosphate aldolase inhibitors. inhibition, % at 1 µM. 5,600 compounds, 78% hits. shares compounds with FBA Mtb inh. AID 651616. purified M. tuberculosis FBA, fluorescence read-out;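 also: 0% = vehicle wells and 100% = reference inhibitor wells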
GDH-TPI counter-2 – GDH-TPI inhibition counter-screen for FBA inhibitors; shares compounds with FBA Mtb inh; GDH-TPI coupled enzyme counterscreen, fluorescence; inhibition, % at 1 µM; 5,600 compounds, 81% hits; in the data active = inhibition above about 10%
GDH-TPI dose – counter-screen for M. tuberculosis FBA inhibitors: GDH-TPI dose response; 170 compounds, 79% hits; shares compounds with FBA Mtb inh; AID 652145; IC50, µM; GDH-TPI coupled enzyme assay, fluorescence, artifact counterscreen; call rule not given here
Starred values were filed as active, the others as inactive; i = inactive; / = not tested or not shown; + = active, no number. Compounds with a hit are over-represented: about 3.9% of the library has one in this group of screens. Rule as the data show it, unless noted: active = inhibition above about 27%; inactive = the rest.

SMILES	FBA Mtb inh	BH1578 lux ind	PrPC TRFRET	GDH-TPI counter-1	SARS 3CLpro inh	Mtb FBA inh conf	GDH-TPI counter-2	others
CCN(CC)C(=O)CC[C@H]1CC[C@]2(CCCN(Cc3ccncc3)C2)O1	/	/	-1	/	/	/	/
COc1cc(/C=N/n2c(-c3ccccc3)n[nH]c2=S)ccc1O	-4	i	-5	15	-5	/	/
COc1ccc2oc(C(=O)OCC(=O)N(C)c3ccccc3)c(C)c2c1	35*	1	2	-2	/	128*	101*
COc1ccc(CNC(=S)Nc2ccc3nc(N4CCOCC4)cc(C)c3c2)cc1	31*	i	-4	16	3	33*	28*
COc1ccc(CNC(=O)CCC(=O)Nc2ccc(Cl)cc2)cc1	1	i	-3	8	-1	/	/
COCCNC(=O)c1cc(-c2ccc(-c3ccccc3)cc2)nc2ccccc12	108*	-1	-7	17	1	+	+
CC(=O)c1sc2nc(SCC(=O)NCCc3ccccc3)[nH]c(=O)c2c1C	29*	1	24	53*	2	77*	73*
Cc1ccc(C(O)c2ncc(-c3ccccc3C(F)(F)F)[nH]2)cc1F (stereo unspecified)	2	0	0	-4	/	/	/
COc1ccc2[nH]c(C(=O)NCc3ccc4c(c3)OCO4)cc2c1	39*	-1	-2	11	-4	5	-2
CCOC(=O)C1CCN(C(=O)c2cc3c(=O)n4cccc(C)c4nc3s2)CC1	100*	-3	0	12	-5	+	166*
Cc1ccc(CNC(=O)c2c(-c3ccccc3Cl)noc2C)cc1	0	-1	-4	4	6	/	/
COCCCNC(=O)COC(=O)c1ccc(-c2nc3ccccc3s2)s1	79*	0	-6	24	-3	94*	70*
Nc1ccc2nc(-c3ccc(Cl)cc3)[nH]c2c1	87*	0	9	19	/	168*	127*
O=C(Nc1nc2c(Br)cccc2s1)c1ccc2c(c1)OCCO2	/	/	3	/	/	/	/
CC(/C=N/NC(=O)c1cccnc1)=C\c1ccccc1	0	0	-6	18	5	/	/
CCc1nc(N2CCN(C(C)=O)CC2)c(C#N)c2c1COC(C)(C)C2	36*	0	-5	1	-2	3	-1
O=C(Cc1c[nH]c2ccccc12)Nc1ccc(Nc2cccnc2)c(Br)c1	/	/	5	/	/	/	/
Cc1ccc(C(C(=O)NCC2CCCO2)N(C(=O)c2snc(C(N)=O)c2N)c2ccccc2F)o1 (stereo unspecified)	33*	0	-7	9	-7	59*	39*
CN(C)c1ccc(-c2ccnc3c2CC(C)(C(=O)NCc2ccc(F)c(F)c2)O3)cc1 (stereo unspecified)	44*	i	6	25	/	103*	78*
COc1cccc(NC(=O)CN(C)S(=O)(=O)c2ccc3[nH]c(=O)oc3c2)c1	4	0	3	8	-5	/	/
Cc1oc2c(CN3CCCCC3C)c(O)ccc2c(=O)c1-c1ccc(Br)cc1 (stereo unspecified)	108*	-1	-3	11	-1	118*	97*
COc1ccc2c(c1)c(=O)oc1c(C)c(OCc3cc(C(=O)O)oc3C)ccc12	43*	2	6	3	6	-4	-7
CCCCCCCCN1C(=O)[C@@H](CC(=O)NCCC(C)C)C[C@@]2(C(=O)OC)C1=C[C@H](C(C)(C)C)O[C@@H]2C	/	/	-3	/	/	/	/
CCOC(=O)N1C(=O)C[C@](Sc2ccc(OC)cc2)(C(=O)N2CCCC2)[C@H]1c1ccc(OC)cc1	/	/	1	/	/	/	/
CCCCn1nc2cc(C(=O)NC3CCCc4ccccc43)ccc2c1OCC (stereo unspecified)	36*	-1	8	3	3	184*	132*
SMILES	FBA Mtb inh	BH1578 lux ind	PrPC TRFRET	GDH-TPI counter-1	SARS 3CLpro inh	Mtb FBA inh conf	GDH-TPI counter-2	others
CCNC(=O)NC(=O)COC(=O)c1ccccc1SCC(=O)NC(=O)NCC	79*	0	-10	20	-3	18	8
Cc1cc(-c2ccccc2)n2nc(C)c(C#N)c2n1	27*	0	-6	7	0	+	+
COc1ccc2c(=O)c(-c3ccccc3)coc2c1	-1	0	10	-9	3	/	/
CCCOCC(O)CCc1n[nH]c(=S)n1-c1ccccc1 (stereo unspecified)	-1	i	-6	4	2	/	/
N#CCc1nc(-c2cc3ccccc3oc2=O)cs1	77*	i	-9	12	5	197*	155*
CC(C)c1ccc(NC2CCCN(C(=O)c3ccsc3)C2)cc1 (stereo unspecified)	4	i	-3	7	-1	/	/
CCc1c(C)c2ccc(OCC(=O)NCC3CCC(C(=O)O)CC3)c(C)c2oc1=O (stereo unspecified)	38*	-1	-7	5	-3	167*	134*
Cc1ccc(-c2cc(C(F)(F)F)n3nc(C(=O)NCCCn4ccnc4)cc3n2)cc1C	7	-1	-15	6	0	/	/
O=c1oc2cc(Oc3ccc(C(F)(F)F)cc3[N+](=O)[O-])ccc2c2c1CCC2	11	0	7	7	5	/	/
COC(=O)C1=C(c2ccccc2OCc2ccccc2)C[C@@H]2CC[C@H]1N2C(=O)NCCOc1ccccc1Cl	46*	1	7	-6	/	179*	122*
O=C(CSc1ccccc1F)OCC(=O)N1CCN(C(=O)c2ccco2)CC1	2	i	-3	6	/	/	/
O=C(N/N=C/c1cccc([N+](=O)[O-])c1)c1cnccn1	1	-1	-22	16	3	/	/
CCN(CC)Cc1c(O)ccc2c(=O)c(-c3ccccc3Cl)coc12	85*	-1	-2	31*	2	+	+
O=C1NC[C@@H](CCCCN2C[C@H](Cc3ccccc3)N(CCc3ccc(O)cc3)C(=O)C2=O)N(Cc2ccccc2)C1=O	/	/	2	/	/	/	/
COC(=O)c1ccc(CNC(=O)c2ccccc2C(=O)NCC2(CBr)OCCO2)cc1	2	-1	-5	7	/	/	/
COc1ccc(-c2cc(C(F)F)n3ncc(C(=O)NCC4CCCO4)c3n2)cc1 (stereo unspecified)	29*	6	-9	26	-7	96*	76*
O=C(CS(=O)(=O)c1ccccc1)Nc1ccc(Cl)cn1	1	0	-3	2	-1	/	/
CC(C)Cc1nc(N2CCOCC2)c(C#N)c2c1COC(C)(C)C2	37*	-5	-6	10	-3	-1	-1
COC(=O)c1ccc2cc(OC)cc([N+](=O)[O-])c2n1	-1	i	-4	12	/	/	/
CNC(=O)Oc1ccc(-c2cn3cc(C)ccc3n2)cc1	47*	-1	0	13	-1	38*	34*
